Publication PMC11006913

Columns and labels:
Experiment in all cases: PBM; 200 nM protein, PBS
Settings in all cases: dsDNA, one strand shown
[1] = molecular target: HOXC9 (Homo sapiens, UniProt P31274 178-260, K195R)
[2] = molecular target: HOXA7 (Homo sapiens, UniProt P31268 116-202)
[3] = molecular target: HOXC9 (Homo sapiens, UniProt P31274 178-260)
[4] = molecular target: HOXC9 (Homo sapiens, UniProt P31274 178-260, R193K)
[5] = molecular target: HOXC9 (Homo sapiens, UniProt P31274 178-260, R222W)
[6] = molecular target: HOXA7 (Homo sapiens, UniProt P31268 116-202, W177C)
[7] = molecular target: NKX3-2 (Homo sapiens, UniProt P78367 192-278, P234S)
[8] = molecular target: NKX3-2 (Homo sapiens, UniProt P78367 192-278)
[9] = molecular target: HOXC10 (Homo sapiens, UniProt Q9NYD6 254-340)
[10] = molecular target: HOXD13 (Homo sapiens, UniProt P35453 263-343, T313R)
[11] = molecular target: HOXD13 (Homo sapiens, UniProt P35453 263-343)
[12] = molecular target: HOXC10 (Homo sapiens, UniProt Q9NYD6 254-340, K271E)
[13] = molecular target: HOXD13 (Homo sapiens, UniProt P35453 263-343, T313A)
[14] = molecular target: HOXA4 (Homo sapiens, UniProt Q00056 201-287, W262R)
[15] = molecular target: HOXA4 (Homo sapiens, UniProt Q00056 201-287)
[16] = molecular target: HOXA4 (Homo sapiens, UniProt Q00056 201-287, W262F)
[17] = molecular target: ALX4 (Homo sapiens, UniProt Q9H161 200-286)
[18] = molecular target: ALX4 (Homo sapiens, UniProt Q9H161 200-286, Q225E)
[19] = molecular target: MSX2 (Homo sapiens, UniProt P35548 130-214, R199I)
[20] = molecular target: MSX2 (Homo sapiens, UniProt P35548 130-214)
[21] = molecular target: VAX1 (Homo sapiens, UniProt Q5SQQ9 86-172)
[22] = molecular target: MSX2 (Homo sapiens, UniProt P35548 130-214, F161Y)
[23] = molecular target: VAX1 (Homo sapiens, UniProt Q5SQQ9 86-172, T142I)
[24] = molecular target: VAX1 (Homo sapiens, UniProt Q5SQQ9 86-172, K157R)
Sequence of VAX1 (Homo sapiens, UniProt Q5SQQ9 86-172, K157R) (Q5SQQ9 86-172 K157R): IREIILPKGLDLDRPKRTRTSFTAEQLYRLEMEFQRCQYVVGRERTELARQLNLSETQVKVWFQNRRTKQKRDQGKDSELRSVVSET

Sequence of HOXA4 (Homo sapiens, UniProt Q00056 201-287, W262F) (Q00056 201-287 W262F): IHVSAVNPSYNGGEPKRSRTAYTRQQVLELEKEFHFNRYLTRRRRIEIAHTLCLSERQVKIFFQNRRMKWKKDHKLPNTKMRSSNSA
Sequence of HOXA4 (Homo sapiens, UniProt Q00056 201-287, W262R) (Q00056 201-287 W262R): as the sequence (Q00056 201-287 W262F) above, with F62R counted along it
Sequence of HOXC9 (Homo sapiens, UniProt P31274 178-260, K195R) (P31274 178-260 K195R): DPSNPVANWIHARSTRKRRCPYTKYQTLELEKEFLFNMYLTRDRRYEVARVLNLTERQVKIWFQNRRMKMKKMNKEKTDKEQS
Sequence of HOXC9 (Homo sapiens, UniProt P31274 178-260, R193K) (P31274 178-260 R193K): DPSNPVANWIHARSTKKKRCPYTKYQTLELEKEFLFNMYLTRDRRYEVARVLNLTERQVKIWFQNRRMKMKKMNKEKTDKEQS
Sequence of HOXC9 (Homo sapiens, UniProt P31274 178-260) (P31274 178-260): as the sequence (P31274 178-260 R193K) above, with K16R counted along it
Sequence of HOXC9 (Homo sapiens, UniProt P31274 178-260, R222W) (P31274 178-260 R222W): as the sequence (P31274 178-260 R193K) above, with K16R, R45W counted along it
Sequence of HOXA4 (Homo sapiens, UniProt Q00056 201-287) (Q00056 201-287): as the sequence (Q00056 201-287 W262F) above, with F62W counted along it
Sequence of HOXC10 (Homo sapiens, UniProt Q9NYD6 254-340, K271E) (Q9NYD6 254-340 K271E): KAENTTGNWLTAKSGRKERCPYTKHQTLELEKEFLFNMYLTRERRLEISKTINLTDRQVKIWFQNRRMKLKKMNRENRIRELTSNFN
Sequence of HOXC10 (Homo sapiens, UniProt Q9NYD6 254-340) (Q9NYD6 254-340): as the sequence (Q9NYD6 254-340 K271E) above, with E18K counted along it
Sequence of ALX4 (Homo sapiens, UniProt Q9H161 200-286) (Q9H161 200-286): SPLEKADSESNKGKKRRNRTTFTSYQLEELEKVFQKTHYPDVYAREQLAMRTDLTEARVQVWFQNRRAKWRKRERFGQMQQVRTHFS
Sequence of NKX3-2 (Homo sapiens, UniProt P78367 192-278) (P78367 192-278): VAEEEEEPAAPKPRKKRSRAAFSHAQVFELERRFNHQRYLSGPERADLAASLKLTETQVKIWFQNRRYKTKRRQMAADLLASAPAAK
Sequence of HOXA7 (Homo sapiens, UniProt P31268 116-202, W177C) (P31268 116-202 W177C): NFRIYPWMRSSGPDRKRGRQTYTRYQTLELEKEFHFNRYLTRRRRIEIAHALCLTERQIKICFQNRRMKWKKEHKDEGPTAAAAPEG
Sequence of HOXD13 (Homo sapiens, UniProt P35453 263-343, T313A) (P35453 263-343 T313A): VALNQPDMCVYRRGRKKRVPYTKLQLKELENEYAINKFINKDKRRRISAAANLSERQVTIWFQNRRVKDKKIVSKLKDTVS
Sequence of HOXD13 (Homo sapiens, UniProt P35453 263-343, T313R) (P35453 263-343 T313R): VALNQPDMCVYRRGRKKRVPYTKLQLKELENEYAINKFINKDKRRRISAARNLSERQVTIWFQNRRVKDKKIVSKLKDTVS
Sequence of VAX1 (Homo sapiens, UniProt Q5SQQ9 86-172, T142I) (Q5SQQ9 86-172 T142I): as the sequence (Q5SQQ9 86-172 K157R) above, with T57I, R72K counted along it
Sequence of MSX2 (Homo sapiens, UniProt P35548 130-214) (P35548 130-214): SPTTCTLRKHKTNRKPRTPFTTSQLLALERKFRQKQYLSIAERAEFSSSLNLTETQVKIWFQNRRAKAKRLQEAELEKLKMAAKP
Sequence of MSX2 (Homo sapiens, UniProt P35548 130-214, R199I) (P35548 130-214 R199I): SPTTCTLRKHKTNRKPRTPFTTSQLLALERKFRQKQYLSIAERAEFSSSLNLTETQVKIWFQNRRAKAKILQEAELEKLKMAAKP
Sequence of HOXA7 (Homo sapiens, UniProt P31268 116-202) (P31268 116-202): as the sequence (P31268 116-202 W177C) above, with C62W counted along it
Sequence of NKX3-2 (Homo sapiens, UniProt P78367 192-278, P234S) (P78367 192-278 P234S): as the sequence (P78367 192-278) above, with P43S counted along it
Sequence of ALX4 (Homo sapiens, UniProt Q9H161 200-286, Q225E) (Q9H161 200-286 Q225E): as the sequence (Q9H161 200-286) above, with Q26E counted along it
Sequence of VAX1 (Homo sapiens, UniProt Q5SQQ9 86-172) (Q5SQQ9 86-172): as the sequence (Q5SQQ9 86-172 K157R) above, with R72K counted along it
Sequence of MSX2 (Homo sapiens, UniProt P35548 130-214, F161Y) (P35548 130-214 F161Y): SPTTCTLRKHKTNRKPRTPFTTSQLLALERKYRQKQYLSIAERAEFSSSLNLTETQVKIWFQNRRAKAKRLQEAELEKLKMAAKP
Sequence of HOXD13 (Homo sapiens, UniProt P35453 263-343) (P35453 263-343): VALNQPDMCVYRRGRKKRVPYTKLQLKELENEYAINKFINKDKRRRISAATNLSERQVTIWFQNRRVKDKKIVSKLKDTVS

With CAAGCTCG the binding signal [1] was 9.46 upbm affinity estimate (log intensity, higher = more binding, comparable within an allelic series), the binding signal [2] was 8.21 upbm affinity estimate (log intensity, higher = more binding, comparable within an allelic series) and the binding signal [3] was 9.49 upbm affinity estimate (log intensity, higher = more binding, comparable within an allelic series). The binding signal [4] was 9.44 upbm affinity estimate (log intensity, higher = more binding, comparable within an allelic series), the binding signal [5] was 9.62 upbm affinity estimate (log intensity, higher = more binding, comparable within an allelic series) and the binding signal [6] was 8.29 upbm affinity estimate (log intensity, higher = more binding, comparable within an allelic series). For the same sequence, the binding signal [7] was 10.3 upbm affinity estimate (log intensity, higher = more binding, comparable within an allelic series) and the binding signal [8] was 10.3 upbm affinity estimate (log intensity, higher = more binding, comparable within an allelic series).
In the case of ATTTACGA, the binding signal [1] is reported as 12.4 upbm affinity estimate (log intensity, higher = more binding, comparable within an allelic series), the binding signal [9] is reported as 12.3 upbm affinity estimate (log intensity, higher = more binding, comparable within an allelic series) and the binding signal [3] is reported as 12.6 upbm affinity estimate (log intensity, higher = more binding, comparable within an allelic series). For the same sequence, the binding signal [10] was 10.9 upbm affinity estimate (log intensity, higher = more binding, comparable within an allelic series), the binding signal [4] was 12.4 upbm affinity estimate (log intensity, higher = more binding, comparable within an allelic series) and the binding signal [11] was 12 upbm affinity estimate (log intensity, higher = more binding, comparable within an allelic series). For the same sequence, the binding signal [12] was 11.8 upbm affinity estimate (log intensity, higher = more binding, comparable within an allelic series), the binding signal [13] was 11.8 upbm affinity estimate (log intensity, higher = more binding, comparable within an allelic series) and the binding signal [5] was 10.9 upbm affinity estimate (log intensity, higher = more binding, comparable within an allelic series).
For GTTCTTAA, the binding signal [14] was 10.3 upbm affinity estimate (log intensity, higher = more binding, comparable within an allelic series), the binding signal [15] was 11.4 upbm affinity estimate (log intensity, higher = more binding, comparable within an allelic series) and the binding signal [16] was 10.5 upbm affinity estimate (log intensity, higher = more binding, comparable within an allelic series).
For AAGATTAC, the binding signal [14] was 10.2 upbm affinity estimate (log intensity, higher = more binding, comparable within an allelic series), the binding signal [15] was 11.1 upbm affinity estimate (log intensity, higher = more binding, comparable within an allelic series) and the binding signal [16] was 10.4 upbm affinity estimate (log intensity, higher = more binding, comparable within an allelic series).
In the case of GGTAATAA, the binding signal [1] is reported as 12.4 upbm affinity estimate (log intensity, higher = more binding, comparable within an allelic series), the binding signal [9] is reported as 12.2 upbm affinity estimate (log intensity, higher = more binding, comparable within an allelic series) and the binding signal [3] is reported as 12.6 upbm affinity estimate (log intensity, higher = more binding, comparable within an allelic series). For the same sequence, the binding signal [4] was 12.5 upbm affinity estimate (log intensity, higher = more binding, comparable within an allelic series), the binding signal [12] was 11.9 upbm affinity estimate (log intensity, higher = more binding, comparable within an allelic series) and the binding signal [5] was 10.9 upbm affinity estimate (log intensity, higher = more binding, comparable within an allelic series).
For AGTCTTTA, the binding signal [14] was 10.2 upbm affinity estimate (log intensity, higher = more binding, comparable within an allelic series), the binding signal [15] was 11.2 upbm affinity estimate (log intensity, higher = more binding, comparable within an allelic series) and the binding signal [16] was 10.4 upbm affinity estimate (log intensity, higher = more binding, comparable within an allelic series).
With CCGGCTAG the binding signal [1] was 9.47 upbm affinity estimate (log intensity, higher = more binding, comparable within an allelic series), the binding signal [17] was 8.04 upbm affinity estimate (log intensity, higher = more binding, comparable within an allelic series) and the binding signal [18] was 8.02 upbm affinity estimate (log intensity, higher = more binding, comparable within an allelic series). The binding signal [3] was 9.55 upbm affinity estimate (log intensity, higher = more binding, comparable within an allelic series), the binding signal [19] was 9.38 upbm affinity estimate (log intensity, higher = more binding, comparable within an allelic series) and the binding signal [4] was 9.53 upbm affinity estimate (log intensity, higher = more binding, comparable within an allelic series). The binding signal [20] was 9.32 upbm affinity estimate (log intensity, higher = more binding, comparable within an allelic series), the binding signal [21] was 6.74 upbm affinity estimate (log intensity, higher = more binding, comparable within an allelic series) and the binding signal [5] was 9.7 upbm affinity estimate (log intensity, higher = more binding, comparable within an allelic series). For the same sequence, the binding signal [22] was 9.36 upbm affinity estimate (log intensity, higher = more binding, comparable within an allelic series), the binding signal [23] was 6.97 upbm affinity estimate (log intensity, higher = more binding, comparable within an allelic series) and the binding signal [24] was 6.86 upbm affinity estimate (log intensity, higher = more binding, comparable within an allelic series).
